# Rows were chosen to be rich in hits. Some 1.3% of all compounds tested hit in one or more screens of this group.
# TRPV1 potentiator = HTS Assay for Compounds that Act as Potentiators of the Vanilloid Receptor 1; Transient receptor potential cation channel subfamily V member 1 (Homo sapiens), Q8NER1; TRPV1-expressing cells, Fluo-8 calcium influx, capsaicin EC20 potentiation; potentiation, % at 8.33 µM; 320,000 compounds, 0.02% hits; AID 540277, 2011; in the data active = potentiation above about 80%; inconclusive = between about 30% and that limit
#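 Cells expressing TRPV1 were dye-loaded with Fluo-8 and read kinetically: 10 s baseline, 3 min after compound (agonist portion), then 2 min after EC20 capsaicin (allosteric enhancer portion). Calcium-bound dye fluorescence at 480/520 nm.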
# TRPML1 blocker = qHTS for Inhibitors of the Human Mucolipin Transient Receptor Potential 1 (TRPML1). TRPML1-inducible cells, Ca2+ dye fluorescence, FDSS; stronger effect = lower value; inhibition of EC80 agonist-evoked calcium signal. 390,000 compounds, 0.02% hits. AID 624415, 2012. Mucolipin-1 (Homo sapiens), Q9GZU1. activity change, negative = inhibition, % (test concentration not listed); in the data active = activity change below about -50%; inconclusive = between about -30% and that limit;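 note: stimulus is agonist 54-4 at its EC80 concentration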
# Target sequence (Q9GZU1 whole entry, looked up): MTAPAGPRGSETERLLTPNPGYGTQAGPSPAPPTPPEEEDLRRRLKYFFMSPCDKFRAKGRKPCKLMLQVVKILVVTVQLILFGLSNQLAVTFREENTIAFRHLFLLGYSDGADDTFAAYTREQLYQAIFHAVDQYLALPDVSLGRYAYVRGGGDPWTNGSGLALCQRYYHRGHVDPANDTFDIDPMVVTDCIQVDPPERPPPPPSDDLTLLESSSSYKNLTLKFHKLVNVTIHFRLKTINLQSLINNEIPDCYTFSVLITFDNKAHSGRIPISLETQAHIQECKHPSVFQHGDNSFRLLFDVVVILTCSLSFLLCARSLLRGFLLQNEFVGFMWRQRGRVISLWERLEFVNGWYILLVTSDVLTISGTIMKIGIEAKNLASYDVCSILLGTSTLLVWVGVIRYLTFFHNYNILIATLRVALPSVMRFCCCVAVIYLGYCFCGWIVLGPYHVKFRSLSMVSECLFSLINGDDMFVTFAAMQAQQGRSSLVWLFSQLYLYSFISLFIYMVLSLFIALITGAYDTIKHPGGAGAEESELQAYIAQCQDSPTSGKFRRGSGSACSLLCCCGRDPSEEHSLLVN
#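 Calcium fluorescence in TRPML1-DL cells induced overnight with Tet: a 110 s read after compound pin addition, then a 110 s antagonist read after challenge with 54-4 at 4 uM final (EC80).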
# TRPV1 agonist = HTS Assay for Compounds that Act as Agonists of the Vanilloid Receptor 1; activation, % at 8.33 µM; TRPV1-expressing cells, Fluo-8 calcium influx, agonist mode; 320,000 compounds, 0.19% hits; in the data active = activation above about 80%; inconclusive = between about 30% and that limit
#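 TRPV1-expressing cells were cultured overnight at 35.5C and loaded with Fluo-8 calcium dye for 40 to 90 min at room temperature. After a 10 s baseline, compound was added and calcium influx was read kinetically for 3 min (ex 480/em 520 nm).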
# TRPML1 agonist = qHTS for Agonists of the Human Mucolipin Transient Receptor Potential 1 (TRPML1); 410,000 compounds, 0.12% hits; activation, % (test concentration not listed); AID 624414, 2012; TRPML1-expressing cells, Ca2+ dye fluorescence, FDSS; Mucolipin-1 (Homo sapiens), Q9GZU1; in the data active = activation above about 50%; inconclusive = mostly about 30% to 49%
#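 Kinetic FDSS Ca2+ read in Tet-induced TRPML1-DL cells (ABD Ca8 dye plus quencher, 45-90 min RT loading): baseline, then compound, then 110 s agonist window; EC80 agonist 54-4 at 4uM final added afterwards for a 110 s antagonist window.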
# hERG WT inh = qHTS for Inhibitors of KCHN2 3.1: Wildtype qHTS | U2OS, BacMam KCNH2, thallium flux FluxOr; stronger effect = lower value | activity change, % at 1.84 µM | 340,000 compounds, 0.37% hits | AID 720551, 2013;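 active = maximum activity change below -70%; inconclusive = maximum activity change between -70% and -50%; inactive = maximum activity change above -50%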
#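 U2OS cells were transduced with wild-type KCNH2 virus (2.03 x 10^8 / mL) for 4 h at room temperature, then cultured overnight at 37 C. Thallium flux was read with FluxOr dye. Rate constants were normalized to DMSO controls.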
# KCNH2 3.1 inh = qHTS for Inhibitors of KCHN2 3.1: Mutant qHTS | Potassium voltage-gated channel subfamily H member 2, brain isoform KCNH2 3.1 (human) | U2OS KCNH2 3.1, thallium flux FluxOr; stronger effect = lower value | activity change, % (tested at about 1.8 µM) | 340,000 compounds, 0.95% hits | AID 720553, 2013;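 active = maximum activity change below -70%; inconclusive = maximum activity change from -70% to -50%; inactive = maximum activity change above -50%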;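 note: thallium influx rate constant from kinetic fluorescence after stimulation buffer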
#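 Channel expression came from 3.1 mutant virus (1.77 x 10^8 /mL) applied to suspended U2OS cells for 4 h. Flux was tracked with FluxOr dye plus Red40 quencher, and kinetic rate constants normalized to controls.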
# Hits are given with their value; 0 = inactive; ? = inconclusive; - = not tested or not shown.
SMILES,TRPV1 potentiator,TRPML1 blocker,TRPV1 agonist,TRPML1 agonist,hERG WT inh,KCNH2 3.1 inh
COc1ccc(OC)c(C(=O)N(C)C2CCCN(Cc3ccccc3F)C2)c1 (configuration not stated),0,0,0,0,0,0
CC(C)c1ccc(NC2CCCN(C(=O)c3cccc4nccnc34)C2)cc1 (configuration not stated),0,0,84.6,0,0,0
COc1cccc(-n2c(SCc3ccccc3C)nc3c([nH]c4ccccc43)c2=O)c1,-,0,-,0,-,-
CCN(CC)C(=O)CSc1nc2c(sc(=S)n2CC)c(=O)n1-c1ccccc1,0,0,0,0,0,0
COc1ccc(OC(=O)N(C)C[C@@H]2OCc3cn(nn3)CCCC(=O)N([C@H](C)CO)C[C@H]2C)cc1,-,0,-,0,-,-
CCOc1ccccc1CN1CCNC(=O)C1CC(=O)N(C)Cc1cnccn1 (configuration not stated),0,0,0,0,0,-114.5
CC(C)(C)[C@H]1CCC(=O)N(CCSc2ccc(Br)cc2)CC1,-,-,-,0,-,-
CC(C)(C)OC(=O)N1CCC(c2c(C(=O)N3CCN(c4ncccn4)CC3)cnn2-c2ccc(F)cc2F)CC1,-,0,-,0,-,-
CCCCCCSc1ccc(-c2nc3ccc(Cl)cn3c2NCCCC)cc1OC,-,0,-,0,0,0
O=C(COc1ccccc1C(=O)Nc1ccccc1)Nc1ccccc1Cl,-,-,-,0,-,-
NS(=O)(=O)c1ccc(NC(=O)CN2CCN(S(=O)(=O)/C=C/c3ccccc3)CC2)cc1,0,0,0,0,0,0
O=C(CN1CCN(Cc2ccc(Cl)cc2)C1=O)NCCCN1CCN(c2ccc(F)cc2)CC1,0,0,0,0,-115.6,-96.8
O=[N+]([O-])c1ccc(N2CCN(Cc3ccccc3)CC2)nc1,0,0,0,0,0,0
CC(C)CNS(=O)(=O)c1ccc(CCC(=O)N2CCC(C(N)=O)CC2)cc1,0,0,0,0,0,-112.6
CCc1ccc2nc(N(CCCN(C)C)C(=O)c3ccc(C(=O)c4ccccc4)cc3)sc2c1,0,0,0,0,0,-88.9
O=C(Nc1ccc(CN2CCOCC2)cc1)c1ccc(-c2ccc(Cl)cc2Cl)o1,0,0,0,0,0,-87
Cc1occc1C(=O)N(C)CC1CCCN(CCc2ccc(Cl)cc2)C1 (configuration not stated),-,0,-,0,0,-72.0
Cc1ccc(OCCn2nnc3sc4c(c3c2=O)CCC(C)C4)cc1 (configuration not stated),-,0,-,0,-,-
CC(C)C1N(C(=O)N(C)C)CCN1S(=O)(=O)c1ccccc1 (configuration not stated),?,0,0,0,0,-141
Cc1ccc(-c2noc(CSc3nnc(Cc4ccccc4)n3-c3ccc(Cl)cc3)n2)cc1,0,0,0,0,0,-74
CC(=O)NS(=O)(=O)c1ccc(NC(=O)c2ccc(NC(=O)c3cccs3)cc2)cc1,0,0,0,0,-228,-163
COc1ccc(OC)c(NC(=O)Cn2cnc3sc(C)c(S(=O)(=O)N4CCN(c5ccccc5OC)CC4)c3c2=O)c1,-,0,-,0,-,-
COC(=O)CSc1ncc(S(=O)(=O)c2ccccc2)c(=O)[nH]1,?,0,0,0,0,-131
COc1ccc(CNC(N)=O)cc1,-,0,-,0,0,0
CC(=O)Nc1ccc(S(=O)(=O)N2CCC(C(=O)NCCc3c[nH]c4ccccc34)CC2)cc1,0,-,0,-,0,-133.4
COc1ccc(CCNC(=O)C(=O)NCC2OCCN2S(=O)(=O)c2cc(F)ccc2F)cc1 (configuration not stated),0,0,0,0,0,-143
Cc1oc(-c2cccc(Cl)c2)nc1CN1CCC(C(=O)NCc2ccco2)CC1,0,0,0,0,0,0
CC(C)(C)c1ccc(C(=O)Nc2ccc3c(c2)C(=O)NC3=O)cc1,0,0,86,0,0,0

# Compound activity (PubChem)
